From PubChem BioAssay
IMPase Li cell: membrane-permeable IMPase blocker, potentiated with lithium. CHO-M1 cells, IP1 TR-FRET (IP-One), carbachol + lithium. Potency, µM (titrated, usually from 59.4 µM), actives largely listed as inhibitors. hit rate 0.35% among 210,000;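 note: IP1 builds up when IMPase is blocked and the TR-FRET signal falls; nearly all actives have a fitted effect of over 50% in size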
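Lithium-sensitised IP1 accumulation assay; M1-expressing CHO cells treated 30 min at 37C with compound. Competitive antibody detection by time-resolved FRET followed a 10 min room-temperature lysis step.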
12-hLO inh: 12-hLO (ALOX12) enzyme inhibition; purified 12-hLO, xylenol orange hydroperoxide absorbance; Potency, µM (top dose mostly 57.1 µM), hits mostly inhibitors; hit rate 0.12% among 150,000; AID 1452; note: nearly all actives have a fitted effect of over 55% in size
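Purified human 12hLO (150 nM final) was preincubated with compounds for 15 min at room temperature in 25 mM Hepes pH 7.0, 0.01% Triton X-100, then reacted with 40 uM arachidonic acid for 30 min. Hydroperoxide was detected with ferrous iron/xylenol orange.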
PNC inhibitor: perinucleolar compartment assembly inhibition. PC3M PTB-GFP, PNC prevalence imaging, 16 h; hits give low values. activity change (PNC), negative = inhibition, % at 10 µM. hit rate 3.1% among 140,000;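 active = readout at or below -70, meaning at least 70% loss of cells showing the perinucleolar compartment, a nuclear body marking cancer cells; inconclusive = readout between -30 and a set limit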
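PC3M cells stably expressing PTB-GFP, 750–1000 cells/well, treated 16 h at 37 °C with compound (23 nl of library stock), in duplicate. After paraformaldehyde fixation and Hoechst stain, imaged at 20x; PNC prevalence scored by image analysis.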
IMPase cell inh: cell-permeable inhibitors of inositol monophosphatase (IMPase). CHO-M1 cells, IP1 accumulation, HTRF TR-FRET ratio. inhibition (IP1 accumulation), % at 46.1 µM. 120,000 tested, under 10 active; active = well fitted curve in the direction sought with a large enough effect in the signal ratio, not every such curve was filed as active; inconclusive = small, poorly fitted or top-dose-only effect, or a change in a side signal; inactive = no such curve, though single readings can be large or run the other way; the % refers to the signal ratio;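 note: cells stimulated with carbachol in lithium chloride buffer; higher means more IMPase inhibition seen as more IP1 and lower FRET ratio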
Target sequence (P97697 whole entry, looked up): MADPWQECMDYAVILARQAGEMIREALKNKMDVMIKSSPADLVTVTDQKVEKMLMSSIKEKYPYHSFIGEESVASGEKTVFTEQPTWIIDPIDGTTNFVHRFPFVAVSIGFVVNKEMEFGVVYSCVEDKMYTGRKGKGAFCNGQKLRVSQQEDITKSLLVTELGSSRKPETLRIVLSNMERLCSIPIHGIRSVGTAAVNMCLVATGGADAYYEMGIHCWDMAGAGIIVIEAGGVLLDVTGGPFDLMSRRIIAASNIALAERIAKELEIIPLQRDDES
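Measured: the HTRF emission ratio (665/620 nm) plus the 620 nm donor channel, each fitted to the Hill equation to give AC50. Cells were CHO-M1 given compounds up to 46 uM and a 30 min carbachol stimulation at 37C.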
HPGD block: HPGD (human) dehydrogenase inhibition; P15428; Potency, µM, actives largely listed as inhibitors; hit rate 4.3% among 150,000; purified HPGD, NADH fluorescence kinetic, PGE2 substrate; AID 894; active = well fitted inhibition curve with a large enough effect, not every such curve was filed as active; inconclusive = small, poorly fitted or top-dose-only effect, or another doubt; inactive = no such curve, though single readings can be large or run the other way
Target sequence (P15428 whole entry, looked up): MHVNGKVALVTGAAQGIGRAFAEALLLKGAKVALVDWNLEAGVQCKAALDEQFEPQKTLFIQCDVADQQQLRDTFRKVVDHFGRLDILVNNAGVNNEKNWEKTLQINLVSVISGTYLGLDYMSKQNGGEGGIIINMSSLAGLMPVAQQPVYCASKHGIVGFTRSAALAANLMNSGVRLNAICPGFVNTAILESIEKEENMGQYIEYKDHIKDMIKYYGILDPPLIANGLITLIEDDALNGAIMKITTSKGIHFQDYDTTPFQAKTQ
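20 nM HPGD preincubated 15 min at room temperature with compound in 50 mM Tris-HCl pH 8, 0.01% Tween 20. Started with 1 mM NAD+ and 30 uM prostaglandin E2; NADH fluorescence (360/450 nm) read 5 times over 30-s intervals, last minus first.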
ALOX15B inhib: 15-hLO-2 (ALOX15B) enzyme inhibition; hit rate 0.56% among 110,000; Potency, µM (titrated, usually from 57.1 µM), actives largely listed as inhibitors; O15296; AID 881; purified 15hLO-2, xylenol orange hydroperoxide absorbance; note: nearly all actives have a fitted effect of over 60% in size
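Purified human 15hLO-2 (50 nM final) preincubated with compounds 15 min at room temperature in 25 mM Hepes pH 7.5, 0.01% Triton X-100, then 45 uM arachidonic acid added for 90 min; hydroperoxide detected via ferrous/xylenol orange, 573/405 nm absorbance ratio.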
HPGD inh conf: human HPGD enzyme inhibition, confirmation | shares compounds with HPGD block | recombinant HPGD, NADH fluorescence, PGE2 substrate | Potency, µM (series often up to 57.1 µM), usual class: inhibitors | hit rate 90% among 90; calls by dose curve
Hits are given with their value; - = inactive; ? = inconclusive; . = no result shown; [ ] = remark or other dose. Shown are actives, neighbours in structure and some others; about 5.3% of the full set was active somewhere. Unless noted, calls come from the whole dose curve; as a rule, active = well fitted curve in the direction sought with a large enough effect; inconclusive = small, poorly fitted or top-dose-only effect, or another doubt; inactive = no such curve, though single readings can be large; an effect the other way counts as inactive or inconclusive.

SMILES	IMPase Li cell	12-hLO inh	PNC inhibitor	IMPase cell inh	HPGD block	ALOX15B inhib	HPGD inh conf
Cc1ccccc1OC[C@H](O)CO	-	-	.	-	-	-	.
CC1=NOC(=O)/C1=C\c1ccc(-c2cc(Cl)ccc2Cl)o1	?	-	-	-	1.41µM	2µM	0.447µM
CC1=NOC(=O)/C1=C/c1ccc(-c2ccc(Cl)cc2)o1	-	?	-	-	1.12µM	7.94µM	1.12µM
Cc1ccc(C)c(S(=O)(=O)Nc2cc(SCC(=O)O)c(O)c3ccccc23)c1	-	-	-	.	0.891µM	.	0.398µM
O=C(c1ccc2c(c1)OCO2)N1CCCCC1	-	-	.	-	0.1µM	-	0.0631µM
COc1ccc(OC)c(-n2nnnc2SCC(=O)N2CCN(C(=O)c3ccco3)CC2)c1	-	.	.	.	.	.	.
Cc1ccc(N=Cc2nc(-c3ccco3)oc2O)cc1	-	-	-	-	-	-	.
C=CCSc1nc2ccccc2n1S(=O)(=O)c1ccc(C)cc1	-	-	?	-	-	.	.
CCOC(=O)CNC(=S)n1ncnc1N	-	.	.	.	.	.	.
CC(C)(Oc1ccc(Cl)cc1)C(=O)N(Cc1ccccc1)c1ccccn1	-	-	-	.	-	.	.
CC1=CC(=O)OC1Cc1ccc2ccccc2n1 (configuration not stated)	-	.	.	.	-	.	.
COc1ccc(C(=O)c2ccccc2O)c(O)c1	-	-	.	-	0.501µM	-	1µM
CCOC(=O)c1c(NC(=O)Cn2nc(C(=O)O)c3ccccc3c2=O)sc(CC)c1C	-	.	.	.	.	.	.
Cc1ccc(CN(c2ccc(C(=O)N3CCc4ccccc4C3)cc2)S(C)(=O)=O)cc1	-	-	?	-	?	-	11.2µM
Cc1ccccc1CSc1nc2ccccc2c(=O)[nH]1	-	-	-	.	1.58µM	.	1µM
Cc1ccc(-c2n[nH]c(=S)n2/N=C/C=C\c2ccccc2[N+](=O)[O-])cc1	-	-	-	?	0.891µM	?	0.501µM
COc1ccccc1/C=C/C=N/n1c(-c2ccc(C)cc2)n[nH]c1=S	-	-	?	.	1.41µM	.	1.58µM
O=C(NCC1CCCO1)C(=Cc1cccc([N+](=O)[O-])c1)C(=O)NCC1CCCO1 (configuration not stated)	-	-	-	.	-	.	.
CCC1CCCCN1C(=O)c1nn2cccnc2c1Cl (configuration not stated)	-	-	-	-	-	-	-
Cc1ccc(S(=O)(=O)NCc2ccc(C(=O)N3CCc4ccccc4C3)cc2)cc1	-	-	-	.	1.41µM	.	2.24µM
O=C(c1ccc2c(c1)OCCO2)N1CCCCC1	-	-	-	-	0.126µM	-	0.224µM
O=C(C1CCC(Cn2c(=S)[nH]c3ccccc3c2=O)CC1)N1CCOCC1 (configuration not stated)	-	-	-	-	1.58µM	-	2.51µM
CC1CCCC(C)N1C(=O)c1cc2ncc(CCCl)cn2n1 (configuration not stated)	-	-	-83.9	.	1µM	.	0.794µM
CCCCC(=O)NC(=S)Nc1cc([N+](=O)[O-])ccc1OC	-	.	.	.	.	.	.
O=C(c1ccc2c(c1)OCO2)N1CCc2ccccc2C1	-	-	-	-	0.447µM	-	0.708µM
SMILES	IMPase Li cell	12-hLO inh	PNC inhibitor	IMPase cell inh	HPGD block	ALOX15B inhib	HPGD inh conf
COc1ccc(OC)c(C(=O)c2ccc(C(=O)N3CCCCC3)cc2)c1	-	-	-	-	0.251µM	.	0.199µM
Cc1ccc(S(=O)(=O)N2CCC(=O)N(CCOCc3cccc(C)c3)CC2)cc1	-	-	-	.	-	.	.
CC(C)c1ccccc1NC(=S)NCCCn1ccnc1	-	.	.	.	.	.	.
CCNC(=O)c1ccc(CSc2ccc(Cl)cc2)cc1	-	-	-109.0	.	-	.	?
O=C(c1ccco1)N1CCC2(CCCN(c3ccncc3)C2)CC1	-	-	.	.	-	-	.
CC(C)C[C@H](NC(=O)[C@H](CCC(N)=O)NC(=O)[C@H](CCCCN)NC(=O)[C@H](CCC(N)=O)NC(=O)[C@@H](N)CCC(=O)O)C(=O)N[C@@H](CCC(N)=O)C(=O)O	-	.	.	.	.	.	.
O=c1c2ccccc2sn1-c1ccccc1	-	12.6µM	-	-	0.562µM	1.26µM	0.447µM
COc1cccc2cc(C(=O)OC3CCN(C)CC3)c(=O)oc12	-	-	-	-	-	.	.
O=C(Nc1ccccc1)N1CC2(CCN(S(=O)(=O)c3ccccc3)CC2)C1	-	-	.	.	-	-	.
Cc1cc(C)cc(N(CC(=O)NC2CCCC2)C(=O)C2(C)CC(=O)N=C3C=CC=CN32)c1 (configuration not stated)	-	.	.	.	.	.	.
COc1ccc(-c2cc(C(=O)N3CCOCC3)c3cc(C)ccc3n2)cc1	-	-	-	-	?	-[2.29 µM]	.
O=C(CCc1ccc(Oc2cc([N+](=O)[O-])cc([N+](=O)[O-])c2)cc1)N1CCCCC1	-	-	-	-	0.0447µM	-	0.224µM
CCS(=O)(=O)c1ccc2oc(Nc3cc(C)cc(C)c3)nc2c1	-	-	-	-	-	.	.
O=C(OCc1ccccc1)c1ccccc1	-	-	.	.	-	-	.
O=C(N/N=C\c1ccccn1)C1c2ccccc2Oc2ccccc21	-	.	.	.	.	.	.
Cc1ccc(CNC(=O)c2ccc(Cl)cc2[N+](=O)[O-])cc1	-	-	-	-	0.199µM	-	2µM
C#CCNc1nc(C)nc2c1nnn2Cc1ccccc1F	-	-	?	-	-	-	.
O=C(CCc1ccc(Oc2cc([N+](=O)[O-])cc([N+](=O)[O-])c2)cc1)Nc1cccc(Cl)c1	-	-	-	.	-	.	-
